Source: PubChem BioAssay
TDP1 cell CPT – growth inhibition of DT40 Tdp1-/-;hTDP1 cells with camptothecin (screen for TDP1 inhibitors) | chicken DT40 Tdp1-/-;hTDP1 cells + 20 nM CPT, ATP luminescence, 48 h | Potency, µM (top dose mostly 46.2 µM), for inactives: at the highest dose activity change, negative = growth inhibition, hits mostly inhibitors | 420,000 compounds, 12% hits | AID 686979; also: nearly all actives have a fitted effect of over 55% in size
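Cell growth measured by CellTiter-Glo luminescence after a minimum 48 h, 37 C compound exposure with 20 nM CPT in Tdp1-knockout DT40 cells stably expressing hTDP1, seeded 400/well; qHTS titration format.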
ELG1 repair inh – blocks ELG1-dependent DNA repair in HEK293T cells. HEK293T ELG1-luciferase reporter, luminescence, 16 h; DNA damage induced by 5-fluorouridine. Potency, µM (doses to about 46.1 µM), without a hit: at the top dose activity change, negative = inhibition, hits mostly inhibitors. 330,000 compounds, 2.3% hits. AID 504467; also: nearly all actives have a fitted effect of over 55% in size
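Cells (2,000 per well) received 5-fluorouridine plus test compound or DMSO and were incubated 16 hr at 37 °C, 5% CO2. Luciferase activity was read by luminescence 30 min after ONE-Glo addition; signal suppression marked inhibition of damage-induced ELG1 function.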
ALOX12 inh – blocks human arachidonate 12S-lipoxygenase | P18054 | AID 1671190 | purified 12hLO, xylenol orange hydroperoxide absorbance | Potency, µM (titrated, usually from 108 µM), without a hit: top-dose activity change, negative = inhibition, hits mostly inhibitors | 580,000 compounds, 1.1% hits
Target sequence (P18054 whole entry, looked up): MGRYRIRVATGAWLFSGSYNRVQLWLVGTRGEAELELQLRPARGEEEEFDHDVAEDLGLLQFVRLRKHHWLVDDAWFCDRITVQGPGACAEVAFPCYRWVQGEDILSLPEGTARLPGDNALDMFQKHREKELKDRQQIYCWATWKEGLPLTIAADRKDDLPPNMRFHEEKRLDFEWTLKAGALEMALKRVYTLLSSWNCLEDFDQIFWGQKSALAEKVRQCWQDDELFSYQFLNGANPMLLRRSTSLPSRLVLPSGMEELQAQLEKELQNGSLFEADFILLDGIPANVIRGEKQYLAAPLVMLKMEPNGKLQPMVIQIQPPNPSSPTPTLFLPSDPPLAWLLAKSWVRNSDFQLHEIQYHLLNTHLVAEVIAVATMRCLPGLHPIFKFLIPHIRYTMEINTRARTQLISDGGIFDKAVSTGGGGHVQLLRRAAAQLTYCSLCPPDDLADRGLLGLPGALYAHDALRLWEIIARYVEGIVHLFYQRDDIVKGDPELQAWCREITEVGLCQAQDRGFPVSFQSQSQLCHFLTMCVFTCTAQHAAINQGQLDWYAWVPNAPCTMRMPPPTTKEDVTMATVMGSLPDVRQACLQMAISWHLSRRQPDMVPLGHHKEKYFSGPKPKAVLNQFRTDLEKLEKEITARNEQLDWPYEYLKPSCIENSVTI
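Purified human 12hLO (150 nM final) in 25 mM Hepes, 0.01% Triton X-100, pH 7.0 was preincubated 15 min at room temperature with compound. Then 40 uM arachidonic acid was added, 30 min. Hydroperoxide was read by Fe-XO absorbance ratio 573/405 nm.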
RORgamma inh – inhibitors of mouse ROR gamma transcriptional activity; P51450; Drosophila S2 Gal4-RORgamma UAS-luciferase reporter, 20 h; Potency, µM (highest dose often 53.6 µM), for the others: top-dose activity change, negative = inhibition, hits mostly inhibitors; 310,000 compounds, 5.4% hits; also: nearly all actives have a fitted effect of over 60% in size
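A Gal4/UAS one-hybrid system in insect cells: metallothionein-promoter Gal4–ROR gamma fusion plus Photinus luciferase reporter. Copper sulfate 700 uM final, 20 hr ambient incubation, luminescent detection after 10 min with reagent.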
TDP1 cell noCPT – qHTS for Inhibitors of human tyrosyl-DNA phosphodiesterase 1 (TDP1): qHTS in cells in absence of CPT. Potency, µM (highest dose often 46.2 µM), without a hit: at the highest dose activity change, negative = growth inhibition, actives largely listed as inhibitors. DT40 Tdp1-/- hTDP1 cells, no CPT, ATP luminescence, 48 h. AID 686978, 2013. 420,000 compounds, 15% hits; also: nearly all actives have a fitted effect of over 55% in size
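Seeded 400 DT40-hTDP1 cells/well (vehicle DMSO, no 20 nM CPT); pinned compounds; ≥48 hr at 37 °C; CellTiter-Glo luminescence as viability measure.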
VP16 counter – counter-screen for ROR gamma inhibitors: Gal4-VP16 reporter; Potency, µM (doses to about 53.6 µM), without a hit: top-dose activity, negative = inhibition, usual class: inhibitors; 310,000 compounds, 3.5% hits; Drosophila S2 Gal4-VP16 UAS-luciferase, luminescence, 20 h; AID 2546;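 also: Gal4-VP16 expression switched on by copper sulfate through the metallothionein promoter; nearly all actives have a fitted effect of over 50% in size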
* = called active by the depositor; ? = inconclusive; . = no result given; ! = repeats disagree; [ ] = dose if it differs, or a comment. The list is not random: actives were taken first. Their share in the collection is about 15%. Calls follow the shape of the dose curve; as a rule, active = well fitted curve in the direction sought with a large enough effect; inconclusive = small, poorly fitted or top-dose-only effect, or another doubt; inactive = no such curve, though single readings can be large; an effect the other way counts as inactive or inconclusive. % is scaled to controls: 0 for no effect and ±100 for the full control effect; potency is read from the fitted curve at half-maximal effect.

SMILES | TDP1 cell CPT | ELG1 repair inh | ALOX12 inh | RORgamma inh | TDP1 cell noCPT | VP16 counter
CC(=O)Nc1nc(-c2ccc(Br)s2)cs1 | -16% | 0% | 0% | 19% | -19% | -14%
CSc1ncc(C(=O)Nc2ccc(Br)cn2)c(C)n1 | 16µM* | -6% | 0% | 0% | ? | ?
CCOc1ncccc1C(=O)Nc1ccc2c(c1)OCO2 | 1% | ? | 5% | 24% | -16% | -1%
Cc1ccncc1-c1c(C)nn2c1N(Cc1cccc(O)c1)CCC2 | . | . | 32µM* | . | . | .
CCOC(=O)C1=C(C)N=c2s/c(=C3/C(=O)Nc4ccccc43)c(=O)n2C1c1ccc(C)cc1 (stereo not drawn) | 26µM* | 0% | -1% | -34% | 23µM* | -9%
CCC(Sc1nc2cc(OC)c(OC)cc2c(=O)n1Cc1ccco1)C(=O)NCCOC (stereo not drawn) | -24% | ? | -16% | -9% | -28% | 2%
COc1ccc(C(=O)NC2CC2)cc1S(=O)(=O)N(C)C | . | . | 24% | . | . | .
COCCN(C(=S)Nc1ccc(C)c(C)c1)C(C)c1ccco1 (stereo not drawn) | ? | ? | -13% | 4.5µM* | ? | ?
COc1ccccc1NC(=O)C1=C(C)Nc2c(C(=O)Nc3ccc(F)cc3)cnn2C1c1cccc([N+](=O)[O-])c1 (stereo not drawn) | ? | . | -12% | . | 23µM* | .
CC1=C(C(=O)OC2CCCCC2)C(c2ccc(O)cc2)C2=C(CC(C)(C)CC2=O)N1 (stereo not drawn) | . | . | -29% | . | . | .
CC1CC2=C(NC(=S)NC2c2ccc(F)cc2)/C(=C/c2ccc(F)cc2)C1 (stereo not drawn) | ? | 7% | 25µM* | 1.6µM* | ? | 7.1µM*
N#Cc1cccc(C(=O)N2CCCN(S(=O)(=O)c3ccccc3)CCC(=O)NCC2)c1 | . | . | 36% | . | . | .
Cc1nc(-c2ccc(F)cc2)c(CC(=O)N2CCN(S(=O)(=O)c3cccc(F)c3)CC2)s1 | 21µM* | ? | ? | . | 15µM* | .
CC1(C(=O)NCc2ccccc2)CCCCC(=O)N1 (stereo not drawn) | . | . | -7% | . | . | .
CCN(CC)CCNS(=O)(=O)c1ccc(OC)c(Br)c1 | 4% | 0% | 3.5µM* | -17% | -7% | 3%
Cc1cc(Nc2ccc(Cl)cc2)nc(NCc2ccccc2)n1 | 7.3µM* | -1% | ? | ? | 8.2µM* | ?
CCn1c(C)c(C)c2cc(C(=O)N3CCc4ccccc4C3)ccc21 | ? | ? | -28% | ? | 15µM* | ?
OC(COC(c1ccc(Cl)cc1)c1ccc(Cl)cc1)CN1CCCC1 (stereo not drawn) | ? | . | -9% | -24% | -20% | -2%
COc1ccc(C(=O)/C=C/c2ccccc2)c(O)c1 | ? | ? | 21% | -43% | 23µM* | -4%
Cn1c(-c2ccc(CN3CCc4[nH]cnc4C3C(=O)O)o2)nc2ccccc21 (stereo not drawn) | . | . | 191% | . | . | .
CCn1cnnc1-c1nn(C)c2c1CN(C(=O)c1[nH]nc3c1CCc1cc(OC)ccc1-3)CC2 | . | . | 77% | . | . | .
Cc1ccc2sc(/C=C/c3ccc(C#N)cc3)nc2c1 | . | . | -27% | . | . | .
COc1ccc(/C=C/C(=O)c2ccc([N+](=O)[O-])o2)cc1 | 2.3µM* | ? | -23% | . | 2.6µM* | .
O=C(/C=C/c1cccc([N+](=O)[O-])c1)c1ccc2ccccc2c1 | . | . | 0% | . | . | .
CCNC(=S)N(CCc1ccc(OC)c(OC)c1)Cc1cc2cc(OC)ccc2[nH]c1=O | -29% | ? | -3% | 5% | -21% | 1%
SMILES | TDP1 cell CPT | ELG1 repair inh | ALOX12 inh | RORgamma inh | TDP1 cell noCPT | VP16 counter
N#Cc1cccc(C(=O)N2CCCCCCNC(=O)[C@@H]3CCCC[C@@H]32)c1 | . | . | 12% | . | . | .
N#CC1=C(SCC(=O)c2ccc(Cl)cc2)NC2=C(C(=O)CCC2)C1c1ccco1 (stereo not drawn) | 5.2µM* | ? | 5% | 31% | 5.8µM* | 1%
COc1ccc(S[C@]2(c3nc(C)no3)CC(=O)N(c3ccc(OC)cc3)[C@@H]2c2ccc(OC)cc2)cc1 | . | . | 14µM* | . | . | .
O=C(NCCN1CCC(n2c(=O)[nH]c3ccccc32)CC1)c1cc(F)cc(F)c1 | -10% | . | ? | . | -30% | .
COC(=O)c1sccc1NC(=S)Nc1ccc(F)cc1F | 0% | 5% | 0% | 5.6µM* | -19% | ?
COCCn1c(=O)[nH]c(=O)c2c3c(cnc21)C(=O)CC(c1ccccc1)C3 (stereo not drawn) | . | . | 16% | . | . | .
O=C(c1cnn2c1NC(=C1CC1)C=C2C(F)F)N1CCc2ccccc21 | 11µM* | . | . | . | 11µM* | .
COc1cccc(-c2nc(-c3nnn4c3COC(c3ccc(C)cc3)C4)no2)c1 (stereo not drawn) | . | . | 13% | . | . | .
Cc1c(C(=O)N2CCCC(CCc3ccc(F)cc3)C2)cnc2cc(=O)[nH]n12 (stereo not drawn) | . | . | 15% | . | . | .
NNC(=O)c1ccc(COc2ccc3ccccc3c2)cc1 | ? | ? | 4% | -21% | 21µM* | -14%
CC(=O)Nc1ccc(C(=O)OCc2ccc(F)cc2Cl)cc1 | -23% | 10% | ? | ? | ? | 17%
CC[n+]1c(/C=C/c2ccc(OC)c(OC)c2)ccc2ccccc21 | ? | ? | 7.9µM* | -12% | ? | -4%
COc1ccc2cc3c(N)nn(C(=O)c4ccc(F)cc4Cl)c3nc2c1 | 9.2µM* | . | 0% | . | 8.2µM* | .
COc1cc(/C=C2\CCCc3c2nc2ccccc2c3C(=O)O)cc(Br)c1O | -1% | 10% | 50µM* | 3% | -5% | -2%
COc1ccc(-c2n[nH]c(=S)n2Cc2ccccc2)cc1OC | 8% | 10% | ? | 11µM* | 6% | ?
COc1ccc(NC(=O)C2(C#N)CCCC2)cc1 | . | . | -7% | . | . | .
CCOC(=O)N1CCN(S(=O)(=O)c2ccc(C(=O)NNc3nc4ccc(Cl)cc4s3)cc2)CC1 | 21µM* | ? | . | 7.1µM* | 21µM* | ?
CCc1ccccc1NC(=O)CSc1nnc(CC)c(CC)n1 | -17% | . | -29% | . | -17% | .
CCOC(=O)CN(C)Cc1cn(C)nc1-c1ccc(Oc2ccccc2)cc1 | ? | ? | 8% | . | 13µM* | .
COc1ccc(CN2CCN(c3ncnc4c3CCC4)CC2CCO)c(C)c1C (stereo not drawn) | . | . | 33% | . | . | .
COc1ccc(/C=C/c2ccnc3ccccc23)cc1 | 11µM* | . | . | . | 32µM* | .
COc1ccc(C)cc1S(=O)(=O)N(CC(=O)Nc1cccc([N+](=O)[O-])c1)c1ccc(C)c(C)c1 | 16µM* | -14% | -8% | -25% | ? | 11%
